Measured values from PubChem BioAssay (NCI).
Compounds without any hit were thinned out: in the full panel of roughly 79,000, 15% have a hit. The source made the active and inactive calls. Rule as the data show it: active = growth inhibition above about 70%; inactive = the rest.

Experiment: NCI Yeast Anticancer Drug Screen. Data for the mec2-1 strain (AID 157)
Conditions: S. cerevisiae mec2-1 strain, at 5.0 µM (retest, dose inferred, filed as 0.5), hits give high values
How it was run: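 Compounds were applied to mec2-1 yeast cells. Their growth was then compared with that of vehicle-treated cultures to give growth inhibition.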
For `COc1ccc2nc3cccc([N+](=O)[O-])c3c(NCCNCCN(C)C)c2c1`, the growth inhibition was 5% (inactive).
In the case of `Cc1cccc(/C=N/NC(=S)NC2CCCCC2)n1`, the growth inhibition is reported as -23% (inactive).
With `COC(=O)C(=O)c1c(-c2ccc(Cl)c(Cl)c2)[nH]c2[nH]n(-c3ccccc3)c(=O)c2c1=O` the growth inhibition was -7% (inactive).
In the case of `c1ccc([P+](CCN2Cc3ccccc3C2)(c2ccccc2)c2ccccc2)cc1`, the growth inhibition is reported as 49% (inactive).
In the case of `Cc1cc(C)c2[s+]snc2c1`, the growth inhibition is reported as -6% (inactive).
For `CC(C)(Br)C(=O)/C=C/c1ccccc1`, the growth inhibition was -14% (inactive).
In the case of `Cc1ccc(S(=O)(=O)NC(=O)C2C(=O)CC3(CCCCC3)CC2=O)cc1`, the growth inhibition is reported as 12% (inactive).
With `NC(=S)N1N=C2c3ccccc3CC[C@H]2[C@@H]1c1ccc(Cl)cc1` the growth inhibition was 7% (inactive).
In the case of `O=[N+]([O-])/C=C/c1cc2ccc3ccccc3c2[nH]1`, the growth inhibition is reported as 55% (inactive).
In the case of `O=C1C(=C2CCCC2)CCC1CN1CCCCC1` (configuration not stated), the growth inhibition is reported as 6% (inactive).
With `OC(CC(O)(C(F)(F)F)C(F)(F)F)c1ccc(C(O)CC(O)(C(F)(F)F)C(F)(F)F)cc1` (configuration not stated) the growth inhibition was 42% (inactive).
With `COc1cc2c(cc1OC)[C@@H](Nc1ccc(C#N)cc1)C1COC(=O)[C@@H]1C2c1cc(OC)c(O)c(OC)c1` (some centres not stated) the growth inhibition was 11% (inactive).
In the case of `O=c1cccccc1[O-].O=c1cccccc1[O-].O=c1cccccc1[O-].[Eu+3]`, the growth inhibition is reported as 26% (inactive).
In the case of `O=C1c2ccccc2C(=O)c2sc(Nc3ccccc3Cl)nc21`, the growth inhibition is reported as 97% (active).
In the case of `NC(CCCCCCCCCCCCC(N)C(=O)c1ccccc1)C(=O)c1ccccc1` (configuration not stated), the growth inhibition is reported as -15% (inactive).
In the case of `CC1=C(C)C(=O)C2=C(OCCO2)C1=O`, the growth inhibition is reported as -8% (inactive).
With `c1ccc(-c2cc(C3CO3)c3ccccc3n2)cc1` (configuration not stated) the growth inhibition was -28% (inactive).
For `S=C1C(=Nc2ccccc2)N(c2ccccc2)/C(=N\c2ccccn2)N1c1ccccc1`, the growth inhibition was 24% (inactive).
In the case of `CCC(OC(C)=O)C1CC(C(C)C)CCC1C` (configuration not stated), the growth inhibition is reported as 4% (inactive).
With `CC(C)=CCc1c2c(c(O)c3c(=O)c(-c4ccc(O)c(O)c4)coc13)C=CC(C)(C)O2` the growth inhibition was 30% (inactive).
With `O=C(NC(N1CCN(c2cc3c(cc2F)c(=O)c(C(=O)O)cn3C2CC2)CC1)(C(F)(F)F)C(F)(F)F)c1ccccc1` the growth inhibition was 3% (inactive).
For `Fc1cc(F)c(F)c(S)c1F`, the growth inhibition was -19% (inactive).
With `COc1ccc2cc3c4cc5c(cc4cc[n+]3cc2c1OC)OCO5` the growth inhibition was 57% (inactive).
With `CCCCCCCCNCCCCCCCC` the growth inhibition was 9% (inactive).
For `Nc1cc(Cl)ccc1Nc1ccccc1`, the growth inhibition was 65% (inactive).
For `O=C(/C(=C/c1ccc(O)cc1)c1ccccc1)c1ccccc1`, the growth inhibition was -8% (inactive).
For `O=Cc1ccccc1C=O`, the growth inhibition was -8% (inactive).
With `C1=CCN([B-](c2ccccc2)[C+]2CCCCC2)C=C1` the growth inhibition was -4% (inactive).
With `CC/C(=C(\c1ccccc1)c1ccc(OCC[N+](C)(C)C)cc1)c1ccccc1` the growth inhibition was 31% (inactive).
For `O=S(=O)(c1cccc(C(F)(F)F)c1)N1c2ccccc2-n2cccc2C1c1cccnc1` (configuration not stated), the growth inhibition was 31% (inactive).
With `Nc1ccc2c(c1)C(=O)c1c(F)cccc1-2` the growth inhibition was -48% (inactive).
For `CN(C)/C(=N/C(=S)Nc1ccccc1)SCc1ccccc1`, the growth inhibition was -1% (inactive).
For `CCN(CC)C(=S)N/N=C(\C)c1ccccc1O`, the growth inhibition was 35% (inactive).
For `CC(C)OC(=O)NNc1cc(Cl)ccc1Cl`, the growth inhibition was 9% (inactive).
In the case of `CC(C)CCC[C@@H](C)[C@H]1CC[C@H]2[C@@H]3CC[C@H]4C[C@H](N)CC[C@]4(C)[C@H]3CC[C@]12C`, the growth inhibition is reported as -9% (inactive).
For `O=C1c2ccccc2-c2ccc(N=Cc3ccccc3)cc21`, the growth inhibition was 4% (inactive).

Same assay, conditions: S. cerevisiae mec2-1 strain, at 11.0 µM, hits give high values
With `COc1ccc2nc3cccc([N+](=O)[O-])c3c(NCCNCCN(C)C)c2c1` the growth inhibition was 2% (inactive).
With `Cc1cccc(/C=N/NC(=S)NC2CCCCC2)n1` the growth inhibition was -5% (inactive).
For `COC(=O)C(=O)c1c(-c2ccc(Cl)c(Cl)c2)[nH]c2[nH]n(-c3ccccc3)c(=O)c2c1=O`, the growth inhibition was 40% (inactive).
With `c1ccc([P+](CCN2Cc3ccccc3C2)(c2ccccc2)c2ccccc2)cc1` the growth inhibition was 36% (inactive).
In the case of `Cc1cc(C)c2[s+]snc2c1`, the growth inhibition is reported as -3% (inactive).
With `CC(C)(Br)C(=O)/C=C/c1ccccc1` the growth inhibition was 17% (inactive).
For `Cc1ccc(S(=O)(=O)NC(=O)C2C(=O)CC3(CCCCC3)CC2=O)cc1`, the growth inhibition was 20% (inactive).
For `NC(=S)N1N=C2c3ccccc3CC[C@H]2[C@@H]1c1ccc(Cl)cc1`, the growth inhibition was 23% (inactive).
With `O=[N+]([O-])/C=C/c1cc2ccc3ccccc3c2[nH]1` the growth inhibition was 63% (inactive).
In the case of `O=C1C(=C2CCCC2)CCC1CN1CCCCC1` (configuration not stated), the growth inhibition is reported as 9% (inactive).
For `OC(CC(O)(C(F)(F)F)C(F)(F)F)c1ccc(C(O)CC(O)(C(F)(F)F)C(F)(F)F)cc1` (configuration not stated), the growth inhibition was 94% (active).
For `COc1cc2c(cc1OC)[C@@H](Nc1ccc(C#N)cc1)C1COC(=O)[C@@H]1C2c1cc(OC)c(O)c(OC)c1` (some centres not stated), the growth inhibition was 15% (inactive).
For `O=c1cccccc1[O-].O=c1cccccc1[O-].O=c1cccccc1[O-].[Eu+3]`, the growth inhibition was 16% (inactive).
For `O=C1c2ccccc2C(=O)c2sc(Nc3ccccc3Cl)nc21`, the growth inhibition was 99% (active).
With `NC(CCCCCCCCCCCCC(N)C(=O)c1ccccc1)C(=O)c1ccccc1` (configuration not stated) the growth inhibition was 43% (inactive).
With `CC1=C(C)C(=O)C2=C(OCCO2)C1=O` the growth inhibition was -5% (inactive).
With `c1ccc(-c2cc(C3CO3)c3ccccc3n2)cc1` (configuration not stated) the growth inhibition was -4% (inactive).
In the case of `S=C1C(=Nc2ccccc2)N(c2ccccc2)/C(=N\c2ccccn2)N1c1ccccc1`, the growth inhibition is reported as 28% (inactive).
With `CCC(OC(C)=O)C1CC(C(C)C)CCC1C` (configuration not stated) the growth inhibition was 6% (inactive).
With `CC(C)=CCc1c2c(c(O)c3c(=O)c(-c4ccc(O)c(O)c4)coc13)C=CC(C)(C)O2` the growth inhibition was 87% (active).
In the case of `O=C(NC(N1CCN(c2cc3c(cc2F)c(=O)c(C(=O)O)cn3C2CC2)CC1)(C(F)(F)F)C(F)(F)F)c1ccccc1`, the growth inhibition is reported as 0% (inactive).
With `Fc1cc(F)c(F)c(S)c1F` the growth inhibition was -6% (inactive).
In the case of `COc1ccc2cc3c4cc5c(cc4cc[n+]3cc2c1OC)OCO5`, the growth inhibition is reported as 55% (inactive).
With `CCCCCCCCNCCCCCCCC` the growth inhibition was 77% (active).
With `Nc1cc(Cl)ccc1Nc1ccccc1` the growth inhibition was -49% (inactive).
For `O=C(/C(=C/c1ccc(O)cc1)c1ccccc1)c1ccccc1`, the growth inhibition was 55% (inactive).
With `O=Cc1ccccc1C=O` the growth inhibition was -12% (inactive).
In the case of `C1=CCN([B-](c2ccccc2)[C+]2CCCCC2)C=C1`, the growth inhibition is reported as 4% (inactive).
With `CC/C(=C(\c1ccccc1)c1ccc(OCC[N+](C)(C)C)cc1)c1ccccc1` the growth inhibition was 99% (active).
With `O=S(=O)(c1cccc(C(F)(F)F)c1)N1c2ccccc2-n2cccc2C1c1cccnc1` (configuration not stated) the growth inhibition was 56% (inactive).
For `Nc1ccc2c(c1)C(=O)c1c(F)cccc1-2`, the growth inhibition was 18% (inactive).
For `CN(C)/C(=N/C(=S)Nc1ccccc1)SCc1ccccc1`, the growth inhibition was -4% (inactive).
For `CCN(CC)C(=S)N/N=C(\C)c1ccccc1O`, the growth inhibition was 40% (inactive).
In the case of `CC(C)OC(=O)NNc1cc(Cl)ccc1Cl`, the growth inhibition is reported as 34% (inactive).
In the case of `CC(C)CCC[C@@H](C)[C@H]1CC[C@H]2[C@@H]3CC[C@H]4C[C@H](N)CC[C@]4(C)[C@H]3CC[C@]12C`, the growth inhibition is reported as -2% (inactive).
In the case of `O=C1c2ccccc2-c2ccc(N=Cc3ccccc3)cc21`, the growth inhibition is reported as -3% (inactive).
